This note sets out measurements from PubChem BioAssay (Tox21).

Results filed as inconclusive are left out. The source made the active and inactive calls. Unless noted, calls follow the shape of the dose curve; as a rule, active = well fitted curve in the direction sought with a large enough effect in the repeat runs; inconclusive = weak or mixed curves; inactive = no such curve, though single readings can be large; an effect the other way counts as inactive or inconclusive.

Assay [1] can be described thus: qHTS assay to identify small molecule antagonists of the androgen receptor (AR) signaling pathway using the MDA cell line in the presence of 0.5 nM R1881 - cell viability counter screen (AID 1259242). Also: nearly all actives have a fitted effect of over 45% in size. Also: potency is read from the fitted curve at half-maximal effect. In short, it runs like this:
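Cells seeded at 3,000/well and allowed 5 hr at 37C, 0% CO2 before compound transfer and R1881 (0.5 nM final) addition; 16 hr later, live-cell protease fluorescence indicated cytotoxicity.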
(In general: In qHTS, concentration-response curves come from the screen itself.)

The target in assay [2] is Androgen receptor (Homo sapiens) (UniProt P10275). Nature of the assay: qHTS assay to identify small molecule antagonists of the androgen receptor (AR) signaling pathway using the MDA cell line in the presence of 0.5 nM R1881 (AID 1259243). Also: nearly all actives have a fitted effect of over 50% in size. Also: potency is read from the fitted curve at half-maximal effect. The method in brief: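 Luminescence from an AR/GR-responsive MMTV-luciferase construct in MDA-kb2 breast carcinoma cells, read 30 min after ONE-Glo, following 16 hr co-treatment with compounds and 0.5 nM R1881.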

The target in assay [3] is Estrogen receptor (Homo sapiens) (UniProt P03372). The assay is described as follows: qHTS assay to identify small molecule antagonists of the estrogen receptor alpha (ER-alpha) signaling pathway using the BG1 cell line in the presence of 0.1 nM 17-beta-estradiol (AID 1259244). Also: nearly all actives have a fitted effect of over 50% in size. Also: potency is read from the fitted curve at half-maximal effect. In short, it runs like this: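 Luciferase signal from VM7Luc4E2 ERE-reporter cells, co-dosed with test compound and 0.1 nM final 17beta-estradiol for 22 h, read with ONE-Glo.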

Assay [4] in a line: qHTS assay to identify small molecule HDAC inhibitors (AID 1259364). Also: potency is read from the fitted curve at half-maximal effect.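 Also: wild-type HCT-116 cells with endogenous class I/II HDAC activity; nearly all actives have a fitted effect of over 45% in size.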 The method in brief:
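HCT-116 wt cells, 1,500/well, overnight attach. Compounds (DMSO) 2 h, 37 °C. HDAC-Glo I/II, 30 min RT. Luminescence.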

Assay [5] in a line: qHTS assay to identify small molecule HDAC inhibitors - cell viability counter screen (AID 1259365). Also: nearly all actives have a fitted effect of over 50% in size. Also: potency is read from the fitted curve at half-maximal effect. The method in brief:
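Following a 2hr exposure of overnight-plated wild-type HCT-116 cells to DMSO-delivered compounds, CellTiter-Glo was added and luminescence recorded after 30min at room temperature.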

A short description of assay [6]: qHTS assay to identify small molecule agonists of the sonic hedgehog signaling (Shh) pathway - cell viability counter screen (AID 1259366). Also: nearly all actives have a fitted effect of over 50% in size. Also: potency is read from the fitted curve at half-maximal effect. The method in brief:
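After a 4hr attachment at 37C, NIH/3T3 cells bearing an integrated Gli1-driven luciferase reporter were dosed with compounds. Treatment lasted 24hr, with the final hour including CellTiter-Fluor for a fluorescence viability measurement.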

Assay [7] in a line: qHTS assay to identify small molecule antagonists of the sonic hedgehog signaling (Shh) pathway - cell viability counter screen (AID 1259367). Also: nearly all actives have a fitted effect of over 55% in size. Also: potency is read from the fitted curve at half-maximal effect. The method in brief: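 Fluorescence read-out (CellTiter-Fluor, 1 hr at 37C) taken after 23 hr compound treatment of 3T3 Gli1-Luc cells stimulated with conditioned medium. Cells were seeded at 2,000 per well and pre-incubated 4 hr.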
The nature of assay [8]: qHTS assay to identify small molecule agonists of the sonic hedgehog signaling (Shh) pathway (AID 1259368; calls by dose curve;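 also: NIH/3T3-derived 3T3Gli1-Luc cells carrying a stable Gli1-driven firefly luciferase reporter; series mostly up to about 92 µM; nearly all actives have a fitted effect of over 15% in size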). The method in brief: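 Following a 24 hr incubation with DMSO-dissolved compounds at 37 C, 5% CO2, Gli1-Luc NIH/3T3-derived cells received luciferase reagent for 30 min at room temperature prior to luminescence measurement.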
A short description of assay [9]: qHTS assay to identify small molecule antagonists of the sonic hedgehog signaling (Shh) pathway (AID 1259369; calls by dose curve; also: nearly all actives have a fitted effect of over 45% in size; also: potency is read from the fitted curve at half-maximal effect). In short, it runs like this: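 Read-out is luminescence from a firefly luciferase gene controlled by the Gli1 response element, in 3T3Gli1-Luc cells pre-incubated 4hr then exposed to compounds and conditioned medium for 24hr.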
Assay [10] in a line: qHTS assay to identify small molecule agonists of the androgen receptor (AR) signaling pathway in the presence of an antagonist - cell viability counter screen (AID 1259379). Also: nearly all actives have a fitted effect of over 25% in size. Also: potency is read from the fitted curve at half-maximal effect. The method in brief:
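Each compound was tested at 15 concentrations on MDA-kb2 cells in the presence of 3.0uM nilutamide. Viability was measured by CellTiter-Fluor fluorescence after a 16 hr incubation at 37C in a CO2-free atmosphere.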

A short description of assay [11]: qHTS assay to identify small molecule agonists of the estrogen receptor beta (ER-beta) signaling pathway - cell viability counter screen (AID 1259380). Also: nearly all actives have a fitted effect of over 30% in size. Also: potency is read from the fitted curve at half-maximal effect. The method in brief: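 Compounds dissolved in DMSO were pin-transferred onto ER-beta-UAS-bla HEK293T cells that had settled 6 hr, and exposure ran 16 hr at 37C. Following the reporter read, CellTiter-Glo luminescence after 30 min at room temperature indicated cytotoxicity.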

Assay [12] deals with Androgen receptor (Homo sapiens) (UniProt P10275). The assay is described as follows: qHTS assay to identify small molecule agonists of the androgen receptor (AR) signaling pathway in the presence of an antagonist (AID 1259381; calls by dose curve; also: nearly all actives have a fitted effect of over 15% in size). In short, it runs like this: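 Plated MDA-kb2 cells (3,000/well) were pre-incubated 5hr, given nilutamide (3.0uM final) or buffer, then dosed with compounds in DMSO at 15 concentrations. Luciferase activity was quantified by luminescence after 16hr at 37C.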

The target in assay [13] is Estrogen receptor (Homo sapiens) (UniProt P03372). The assay is described as follows: qHTS assay to identify small molecule agonists of the estrogen receptor alpha (ER-alpha) signaling pathway in the presence of an antagonist (AID 1259383; calls by dose curve; also: top concentration of the series differs between compounds; nearly all actives have a fitted effect of over 15% in size). In short, it runs like this: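 Luminescent ERE-luciferase reporter, VM7Luc4E2 cells (endogenous ER-alpha); 10.0nM ICI-182,780 final; 15-point compound titration; 22hr at 37C; ONE-Glo, 30min RT.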

The nature of assay [14]: qHTS assay to identify small molecule agonists or antagonists of the thyroid stimulating hormone receptor (TSHR) signaling pathway - wild type cell line counter screen (AID 1259384; calls by dose curve). In short, it runs like this: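 Wild-type Hek293 cells, 800/well, 18 h at 37C, then compound with Ro20-1724 for 30 min RT. cAMP by HTRF (cAMP-d2/anti-cAMP cryptate), 1 h RT, fluorescence read. 15 concentrations, triplicates.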

Assay [15] addresses Thyrotropin receptor (Homo sapiens) (UniProt P16473). The assay is described as follows: qHTS assay to identify small molecule antagonists of the thyroid stimulating hormone receptor (TSHR) signaling pathway (AID 1259385; calls by dose curve; also: nearly all actives have a fitted effect of over 20% in size; also: potency is read from the fitted curve at half-maximal effect). The method in brief:
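TSHR-HEK293 cells (800/well) plated 18 h, then compounds with Ro20-1724 and TSH at 1.5 ng/mL final, 30 min at room temperature. cAMP quantified by HTRF (cAMP-d2/anti-cAMP-cryptate, 1 h); 15 concentrations in triplicate.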

Assay [16] is described as follows: qHTS assay to identify small molecule agonists of the estrogen receptor alpha (ER-alpha) signaling pathway in the presence of an antagonist - cell viability counter screen (AID 1259386).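 Also: cells exposed to compounds for 22 h at 37 °C before the viability read; nearly all actives have a fitted effect of over 30% in size.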 Also: potency is read from the fitted curve at half-maximal effect. The method in brief: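 Using estrogen-depleted VM7Luc4E2 cells, the 15-concentration compound series was applied together with 10.0nM ICI-182,780 and incubated 22hr at 37C/5% CO2. Cell viability was then scored by CellTiter-Fluor.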

Assay [17] in a line: qHTS assay to identify small molecule antagonists of the estrogen receptor beta (ER-beta) signaling pathway - cell viability counter screen (AID 1259382). Also: nearly all actives have a fitted effect of over 55% in size. Also: potency is read from the fitted curve at half-maximal effect. In short, it runs like this:
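CellTiter-Glo ATP luminescence measured after the LiveBLAzer read in the same wells; ER-beta-UAS-bla HEK293T cells, 16 hr compound treatment with 1nM 17-beta-estradiol agonist at 37C, 5% CO2.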

Assay [18] deals with Estrogen receptor beta (Homo sapiens) (UniProt Q92731). Nature of the assay: qHTS assay to identify small molecule agonists of the estrogen receptor beta (ER-beta) signaling pathway (AID 1259377; active = well fitted activation curve with a large enough effect in the signal ratio in the repeat runs, not every such curve was filed as active; the % refers to the signal ratio). The method in brief:
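In HEK293T cells bearing a UAS-beta-lactamase reporter under ER-beta control, DMSO-delivered compounds were incubated for 16 hr at 37C. Activity was detected as fluorescence 2 hours after LiveBLAzer B/G FRET substrate addition.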

The target is the same in assay [19]. Nature of the assay: qHTS assay to identify small molecule antagonists of the estrogen receptor beta (ER-beta) signaling pathway (AID 1259378; active = well fitted inhibition curve with a large enough effect in the signal ratio in the repeat runs, not every such curve was filed as active; the % refers to the signal ratio; also: potency is read from the fitted curve at half-maximal effect). The method in brief: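 ER-beta-UAS-bla HEK293T cells in 2% charcoal-stripped FBS medium treated with compound plus 1nM final 17-beta-estradiol for 16 hr at 37C. Beta-lactamase reporter read by FRET substrate fluorescence after 2 hours at room temperature.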

Assay [20] can be described thus: qHTS assay to identify small molecule phospholipidosis (PLD) inducers (AID 1259344; active = well fitted curve in the direction sought with a large enough effect; an effect the other way counts as inactive or inconclusive). In short, it runs like this: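 Read-out is LipidTOX Red fluorescence (ex 595/em 615) imaged in HepG2 cells after 24 h compound exposure at 37 C, with Hoechst nuclear counterstain (ex 352/em 461) allowing per-cell normalisation.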

Estrogen receptor (Homo sapiens), sequence (P03372 whole entry, looked up): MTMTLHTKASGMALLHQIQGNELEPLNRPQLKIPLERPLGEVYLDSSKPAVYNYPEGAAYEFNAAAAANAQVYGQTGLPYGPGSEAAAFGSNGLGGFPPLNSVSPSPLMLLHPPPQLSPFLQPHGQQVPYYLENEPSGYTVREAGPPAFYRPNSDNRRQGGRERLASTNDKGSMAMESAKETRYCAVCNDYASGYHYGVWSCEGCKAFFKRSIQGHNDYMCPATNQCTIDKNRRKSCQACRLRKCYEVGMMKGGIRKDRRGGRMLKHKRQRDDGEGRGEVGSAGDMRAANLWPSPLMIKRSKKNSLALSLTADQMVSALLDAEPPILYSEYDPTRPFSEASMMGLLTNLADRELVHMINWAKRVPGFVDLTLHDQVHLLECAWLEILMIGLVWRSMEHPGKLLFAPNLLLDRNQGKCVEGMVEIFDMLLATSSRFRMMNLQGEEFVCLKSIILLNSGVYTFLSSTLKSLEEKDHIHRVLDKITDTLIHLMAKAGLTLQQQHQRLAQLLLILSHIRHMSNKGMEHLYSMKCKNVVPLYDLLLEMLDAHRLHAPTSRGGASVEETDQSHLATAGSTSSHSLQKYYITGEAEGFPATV
Androgen receptor (Homo sapiens), sequence (P10275 whole entry, looked up): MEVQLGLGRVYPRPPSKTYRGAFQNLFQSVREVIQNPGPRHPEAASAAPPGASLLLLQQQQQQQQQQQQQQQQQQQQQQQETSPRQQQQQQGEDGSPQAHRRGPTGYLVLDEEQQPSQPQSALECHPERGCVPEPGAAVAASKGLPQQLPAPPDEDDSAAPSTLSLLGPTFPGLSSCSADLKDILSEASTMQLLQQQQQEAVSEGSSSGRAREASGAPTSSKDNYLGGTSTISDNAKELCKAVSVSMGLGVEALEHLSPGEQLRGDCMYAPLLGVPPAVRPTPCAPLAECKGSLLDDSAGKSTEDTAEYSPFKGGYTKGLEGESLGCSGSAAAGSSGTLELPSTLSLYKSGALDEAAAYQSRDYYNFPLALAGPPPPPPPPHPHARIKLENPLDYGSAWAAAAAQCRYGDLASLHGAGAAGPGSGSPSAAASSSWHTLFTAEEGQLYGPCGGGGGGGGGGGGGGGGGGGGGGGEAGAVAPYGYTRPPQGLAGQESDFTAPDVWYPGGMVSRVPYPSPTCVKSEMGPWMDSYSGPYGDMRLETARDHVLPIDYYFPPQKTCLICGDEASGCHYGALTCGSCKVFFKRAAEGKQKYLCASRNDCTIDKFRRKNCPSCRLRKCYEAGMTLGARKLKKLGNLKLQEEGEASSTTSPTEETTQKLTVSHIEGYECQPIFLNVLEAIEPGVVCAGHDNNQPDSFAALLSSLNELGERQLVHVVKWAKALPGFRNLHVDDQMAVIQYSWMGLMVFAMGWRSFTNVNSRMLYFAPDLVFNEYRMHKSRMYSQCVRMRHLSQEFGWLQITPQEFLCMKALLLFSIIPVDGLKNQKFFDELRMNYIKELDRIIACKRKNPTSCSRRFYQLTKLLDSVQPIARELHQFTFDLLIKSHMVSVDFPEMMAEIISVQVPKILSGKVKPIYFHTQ
Thyrotropin receptor (Homo sapiens), sequence (P16473 whole entry, looked up): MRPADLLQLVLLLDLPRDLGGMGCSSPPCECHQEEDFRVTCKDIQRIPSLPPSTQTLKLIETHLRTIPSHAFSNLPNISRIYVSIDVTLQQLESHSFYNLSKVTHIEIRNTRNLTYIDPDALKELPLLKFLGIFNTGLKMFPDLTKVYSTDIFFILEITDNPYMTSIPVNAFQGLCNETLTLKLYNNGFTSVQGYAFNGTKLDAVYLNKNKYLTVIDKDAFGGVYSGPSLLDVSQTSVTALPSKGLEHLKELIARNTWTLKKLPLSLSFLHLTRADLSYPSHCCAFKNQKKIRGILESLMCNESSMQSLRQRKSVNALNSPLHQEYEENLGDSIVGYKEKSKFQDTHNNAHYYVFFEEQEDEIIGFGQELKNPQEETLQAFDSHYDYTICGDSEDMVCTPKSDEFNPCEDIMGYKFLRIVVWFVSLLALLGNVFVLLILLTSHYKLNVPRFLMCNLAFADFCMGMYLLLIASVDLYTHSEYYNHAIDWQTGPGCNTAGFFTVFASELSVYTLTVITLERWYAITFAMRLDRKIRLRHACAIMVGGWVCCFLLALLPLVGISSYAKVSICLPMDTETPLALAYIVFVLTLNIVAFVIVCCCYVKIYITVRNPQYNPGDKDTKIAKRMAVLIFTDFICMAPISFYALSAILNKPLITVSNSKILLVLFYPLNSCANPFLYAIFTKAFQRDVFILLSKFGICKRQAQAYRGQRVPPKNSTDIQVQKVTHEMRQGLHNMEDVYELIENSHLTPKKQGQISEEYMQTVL
Estrogen receptor beta (Homo sapiens), sequence (Q92731 whole entry, looked up): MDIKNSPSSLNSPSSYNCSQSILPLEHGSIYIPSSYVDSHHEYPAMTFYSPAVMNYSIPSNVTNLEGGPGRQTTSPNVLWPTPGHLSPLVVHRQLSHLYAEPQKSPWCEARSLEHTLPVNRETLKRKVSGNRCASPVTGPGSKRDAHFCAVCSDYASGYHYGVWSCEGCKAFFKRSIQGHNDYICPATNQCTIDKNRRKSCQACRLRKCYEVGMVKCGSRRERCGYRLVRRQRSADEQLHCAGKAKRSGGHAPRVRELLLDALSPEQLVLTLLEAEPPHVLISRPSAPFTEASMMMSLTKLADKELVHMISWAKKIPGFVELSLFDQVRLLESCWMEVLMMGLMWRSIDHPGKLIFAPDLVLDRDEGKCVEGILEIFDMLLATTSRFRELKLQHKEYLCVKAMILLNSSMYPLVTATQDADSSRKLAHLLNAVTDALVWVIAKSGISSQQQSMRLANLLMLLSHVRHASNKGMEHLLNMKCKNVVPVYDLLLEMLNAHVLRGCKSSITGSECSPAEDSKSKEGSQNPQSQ

Turning to `CCCCCCCCCCn1cc[n+](CCCCCCCCCC)c1C`, the Potency in assay [1] was 30.7 µM (active); in assay [2], 2.17 µM (active); in assay [3] it was 3.86 µM (active); in [5], 61.2 µM (active); in assay [6], 27.3 µM (active); in [7] it was 30.7 µM (active). In addition, the Potency in assay [9] is 0.077 µM (active); in [10], 24.4 µM (active); in [11], 30.7 µM (active); in assay [15], 54.5 µM (active); in [16] it was 30.7 µM (active). The Potency result in assay [4], in assay [8], in assay [12] and in assay [13] was “inactive” in each case. For the same compound, the result in [14] was inactive.
In the case of `COC(=O)c1cc(Cl)ccc1OC`, the Potency entry in assay [1], in assay [2], in assay [3], in [4], in [5] and in assay [7] was “inactive” throughout. The Potency entry in [8], in [10], in [11], in assay [12], in assay [17] and in assay [13] was “inactive” in each case. Also, the Potency entry in [15] and in [16] was “inactive” in each case. Moreover, in assay [14], the compound was classed as inactive.
On to `O=C(O)c1ccc(Cl)c(Cl)c1`, for which the Potency entry in assay [1], in assay [2], in [3], in [4], in [5] and in assay [6] was “inactive” in each case. In addition, the Potency result in assay [7], in assay [8], in [9], in assay [18], in assay [19] and in assay [10] was “inactive” in each case. For the same compound, the Potency entry in assay [11], in assay [12], in [17], in assay [13], in assay [15] and in assay [16] was “inactive” in each case. For the same compound, the compound was classed as inactive in assay [14].
Consider `CCCCCCCCNC(C)C(O)c1ccc(SC(C)C)cc1` (configuration not stated), for which the Potency in assay [1] was 23.7 µM (active); in assay [2], 23.7 µM (active); in [3] it was 29.8 µM (active); in [6], 16.8 µM (active); in [9] it was 18.8 µM (active); in [10], 23.7 µM (active). Further, the Potency in assay [11] was 11.9 µM (active); in assay [17] it was 13.3 µM (active); in assay [16], 33.5 µM (active). Besides, the Potency result in assay [20], in [8], in [12] and in assay [13] was “inactive” in each case. In addition, the outcome in [14] was inactive.
Regarding `O=C(Oc1ccccc1)c1ccccc1C(=O)Oc1ccccc1`, the Potency entry in assay [1], in [3], in [4], in assay [5], in assay [7] and in assay [8] was “inactive” throughout. Besides, the Potency result in assay [12], in assay [17], in assay [13] and in [16] was “inactive” in each case. In addition, the Potency is 54.5 µM (active) in assay [2] and 48.6 µM (active) in [19].
As to `NNc1nc(-c2ccc([N+](=O)[O-])cc2)cs1`, the Potency was 54.5 µM (active) in assay [1]; 17.2 µM (active) in [2]; 48.6 µM (active) in [3]; 17.2 µM (active) in assay [4]; 48.6 µM (active) in [7]; 48.6 µM (active) in [10]. Further, the Potency in [16] is 24.3 µM (active). In addition, the Potency entry in assay [5], in assay [8], in [18], in assay [19], in assay [12] and in assay [17] was “inactive” in each case. The Potency entry in assay [13] was “inactive”.
As for `CN(C)c1ccc(C2(c3ccc(N(C)C)cc3)OC(=O)c3cc(N(C)C)ccc32)cc1`, the Potency entry in assay [1], in assay [2], in assay [3], in assay [4], in assay [5] and in assay [6] was “inactive” throughout. Besides, the Potency result in assay [7], in assay [8], in assay [19], in assay [10], in assay [11] and in [12] was “inactive” throughout. In addition, the Potency entry in assay [17], in [13], in [15] and in [16] was “inactive” in each case. Also, the outcome in assay [14] was inactive.
